# A number with no mark means an inactive call. Records with an inconclusive call do not appear. The source made the active and inactive calls. Unless noted, calls follow the shape of the dose curve; as a rule, active = well fitted curve in the direction sought with a large enough effect; inconclusive = small, poorly fitted or top-dose-only effect, or another doubt; inactive = no such curve, though single readings can be large; an effect the other way counts as inactive or inconclusive.
# Legend:
# [1] = Cell Viability - LYMP2-015 (AID 971); also: potency is read from the fitted curve at half-maximal effect; nearly all actives have a fitted effect of over 55% in size
# How it was run: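 AC50 values reflect Hill-model fits of ATP-based luminescence (CellTiter-Glo) from a human lymphoblastoid line, 2500 cells/well, treated 24 hr at 37 C.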
# [2] = Cell Viability - LYMP2-017 (AID 972);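 also: potency is read from the fitted curve at half-maximal effect; cells exposed to compound for 24 hours at 37 °C; nearly all actives have a fitted effect of over 55% in size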
# How it was run: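 In this qHTS format, lymphoblastoid cells in complete medium receive test compound for a day at 37 C before ATP content is quantified by luciferase luminescence. Reported AC50 figures come from standard Hill-equation curve fitting.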
# [3] = Cell Viability - LYMP2-019 (AID 973);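 also: potency is read from the fitted curve at half-maximal effect; cells exposed to compound for 24 h at 37 °C; nearly all actives have a fitted effect of over 55% in size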
# How it was run: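 AC50 values come from Hill-equation modelling of qHTS concentration-response curves, where viability is measured as luciferase-based ATP luminescence in the lymphoblastoid line after 24 hr compound exposure in complete culture medium.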
# [4] = Cell Viability - LYMP2-021 (AID 974);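 also: potency is read from the fitted curve at half-maximal effect; compound exposure lasts 24 hours at 37 °C; nearly all actives have a fitted effect of over 55% in size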
# How it was run: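 In qHTS format, compounds are tested against 2500 lymphoblastoid cells per well for 24 h; viable cell number is inferred from ATP-driven luciferase light, and Hill-equation fitting yields AC50 values.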
# [5] = Cell Viability - LYMP2-023 (AID 975)
# How it was run: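 In this qHTS, ATP-based luciferase luminescence (CellTiter-Glo) is quantified in human lymphoblastoid cells after 24 hr compound treatment at 37 C; tetraoctylammonium bromide serves as positive control. Concentration-response curves are Hill-fitted to give AC50.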
# [6] = Cell Viability - LYMP2-006 (AID 978);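 also: potency is read from the fitted curve at half-maximal effect; cells exposed to compound for 24 hours; nearly all actives have a fitted effect of over 60% in size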
# How it was run: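 Cells are seeded at 2500 per well and rested 5 hr at 37 C. Compounds are added across a concentration series for 24 hr at 37 C, after which ATP is quantified by luciferase luminescence.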
# [7] = Cell Viability - LYMP2-007 (AID 979);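 also: potency is read from the fitted curve at half-maximal effect; cells exposed to compound for 24 h before reading; nearly all actives have a fitted effect of over 60% in size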
# How it was run: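 Measured via luciferase-based ATP quantitation: lymphoblastoid cells, 24 hr compound exposure at 37 C, AC50 from Hill fits.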
# [8] = Cell Viability - LYMP2-008 (AID 980); also: potency is read from the fitted curve at half-maximal effect; nearly all actives have a fitted effect of over 60% in size
# How it was run: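 Measured: ATP-dependent luminescence, proportional to viable cell number, in human lymphoblastoid cells treated 24 hr with compound in complete culture medium. Values are AC50s from Hill-equation modelling of qHTS titrations.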
# [9] = Cell Viability - LYMP2-010 (AID 981)
# How it was run: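 This 24 hr viability screen uses LYMP2-010 lymphoblastoid cells, quantifies ATP via luciferase luminescence, and derives AC50 from Hill fits of qHTS concentration-response data.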
# [10] = Cell Viability - LYMP2-012 (AID 982)
# [11] = Cell Viability - LYMP2-014 (AID 983);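 also: potency is read from the fitted curve at half-maximal effect; cells exposed to compound for 24 h at 37 °C; nearly all actives have a fitted effect of over 50% in size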
# How it was run: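 Quantitative HTS in lymphoblastoid cells: 24 hr compound exposure, then CellTiter-Glo ATP luminescence. Positive control was tetraoctylammonium bromide, 6.4pM to 92 uM.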
# [12] = Cell Viability - LYMP2-016 (AID 984)
# How it was run: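 Cells were seeded at 2500 per well and rested 5 hr before a 24 hr compound exposure at 37 C. Viability was then gauged as cellular ATP by luciferase luminescence, with AC50 values fitted to the Hill equation.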
# [13] = Cell Viability - LYMP2-020 (AID 986)
# How it was run: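 Cells at 2500 per well receive a 24 hr compound exposure at 37 C. Viability is measured as ATP-dependent luciferase luminescence, with AC50 modeled from qHTS concentration-response curves.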
# [14] = Cell Viability - LYMP2-022 (AID 987)
# How it was run: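 In this qHTS cytotoxicity screen, compound titrations were incubated 24 hr at 37 C with human lymphoblastoid cells in complete medium. Luciferase-based ATP luminescence provided the viability signal.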
# [15] = Cell Viability - LYMP2-024 (AID 988); also: potency is read from the fitted curve at half-maximal effect; nearly all actives have a fitted effect of over 60% in size
# How it was run: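 Cells at 2500 per well received compound for 24 hr after a 5 hr settling period. Viability was scored by CellTiter-Glo luminescence, with AC50 from Hill fits.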
# [16] = Cell Viability - LYMP2-026 (AID 989);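 also: potency is read from the fitted curve at half-maximal effect; cells exposed to compound for 24 h at 37 °C; nearly all actives have a fitted effect of over 50% in size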
# How it was run: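 Acute toxicity screen in complete culture medium, with 24 hr compound exposure at 37 C. Viability read as cellular ATP via luciferase reaction, with tetraoctylammonium bromide (6.4pM to 92 uM) as positive control.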
# [17] = target: Glucocorticoid receptor (Homo sapiens) (UniProt P04150); assay: qHTS assay for small molecule agonists of glucocorticoid receptor signaling (AID 588532; active = well fitted curve in the direction sought with a large enough effect in the signal ratio, with a control signal flat; the % refers to the signal ratio;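 also: 100% = dexamethasone at 0.1 µM and 0% = DMSO only wells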); settings: HeLa MMTV-bla, beta-lactamase ratio, agonist, 18 h; hits give high values; percent of dexamethasone control, DMSO zero
# Chain of Glucocorticoid receptor (Homo sapiens) (P04150 whole entry, looked up): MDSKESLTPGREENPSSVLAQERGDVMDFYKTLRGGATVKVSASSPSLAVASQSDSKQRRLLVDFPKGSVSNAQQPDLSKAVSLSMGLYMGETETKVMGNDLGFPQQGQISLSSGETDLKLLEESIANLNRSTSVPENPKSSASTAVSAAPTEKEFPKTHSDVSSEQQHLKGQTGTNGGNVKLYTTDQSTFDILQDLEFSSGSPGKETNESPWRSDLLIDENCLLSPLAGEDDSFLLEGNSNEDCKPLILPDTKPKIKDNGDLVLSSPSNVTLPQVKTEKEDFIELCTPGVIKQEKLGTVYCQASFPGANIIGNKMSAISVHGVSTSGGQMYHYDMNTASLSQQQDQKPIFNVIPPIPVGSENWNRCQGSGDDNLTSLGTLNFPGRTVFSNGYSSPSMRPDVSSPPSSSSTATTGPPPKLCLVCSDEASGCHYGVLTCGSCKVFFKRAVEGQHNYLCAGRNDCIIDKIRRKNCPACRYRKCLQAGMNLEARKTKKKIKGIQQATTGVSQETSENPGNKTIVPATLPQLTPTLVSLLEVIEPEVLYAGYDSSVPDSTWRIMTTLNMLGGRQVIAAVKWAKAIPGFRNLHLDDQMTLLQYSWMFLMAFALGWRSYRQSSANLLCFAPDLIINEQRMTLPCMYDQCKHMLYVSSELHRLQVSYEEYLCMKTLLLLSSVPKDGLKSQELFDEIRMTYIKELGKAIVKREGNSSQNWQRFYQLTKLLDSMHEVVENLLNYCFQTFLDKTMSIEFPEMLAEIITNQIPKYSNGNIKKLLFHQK
# How it was run: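 Agonist-mode qHTS: GRE-driven beta-lactamase in HeLa cells exposed 18 h to titrated compounds (up to 92 uM), then CCF4 ratio read after 2 h at RT; Hill-fitted EC50, efficacy relative to 0.1 uM dexamethasone.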
# [18] = target: Glucocorticoid receptor (Homo sapiens) (UniProt P04150); assay: qHTS assay for small molecule antagonists of glucocorticoid receptor signaling (AID 588533; active = well fitted inhibition curve with a large enough effect in the signal ratio, with a control signal flat, not every such curve was filed as active; the % refers to the signal ratio;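 also: cells stimulated with 2 nM dexamethasone as agonist; % is scaled to controls: 0 for no effect and ±100 for the full control effect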)
# How it was run: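 Antagonist-mode qHTS: compound titrations added to GRE-bla HeLa cells, then dexamethasone 2 nM final; 18 h, 37 C. CCF4 FRET fluorescence normalized to dexamethasone and DMSO; IC50 from Hill fit.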
# [19] = target: Peroxisome proliferator-activated receptor gamma (Homo sapiens) (UniProt P37231); assay: qHTS assay for small molecule agonists of peroxisome proliferator-activated receptor gamma signaling (AID 588536; active = well fitted curve in the direction sought with a large enough effect in the signal ratio, with a control signal flat, not every such curve was filed as active; the % refers to the signal ratio;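 also: 0% = DMSO basal wells and 100% = rosiglitazone at 2 µM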)
# Chain of Peroxisome proliferator-activated receptor gamma (Homo sapiens) (P37231 whole entry, looked up): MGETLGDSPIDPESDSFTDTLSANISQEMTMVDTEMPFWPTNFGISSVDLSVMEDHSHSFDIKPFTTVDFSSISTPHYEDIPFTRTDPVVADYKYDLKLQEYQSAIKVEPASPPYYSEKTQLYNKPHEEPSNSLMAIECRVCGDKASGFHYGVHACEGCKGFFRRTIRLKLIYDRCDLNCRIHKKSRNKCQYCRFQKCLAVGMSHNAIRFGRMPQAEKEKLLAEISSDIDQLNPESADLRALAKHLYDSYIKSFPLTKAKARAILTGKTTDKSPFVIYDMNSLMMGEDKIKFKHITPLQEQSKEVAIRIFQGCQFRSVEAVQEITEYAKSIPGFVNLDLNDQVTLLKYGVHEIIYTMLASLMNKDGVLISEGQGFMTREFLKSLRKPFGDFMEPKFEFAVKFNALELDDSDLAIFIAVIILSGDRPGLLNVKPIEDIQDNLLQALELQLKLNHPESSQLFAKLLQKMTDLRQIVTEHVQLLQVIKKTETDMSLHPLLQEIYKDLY
# How it was run: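 Compound treatment: 16 h, 37 C, HEK293 GeneBLAzer cells. Detection: CCF4, 2 h RT. Values: Hill-fit EC50, efficacy as % of 2 uM rosiglitazone.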
# [20] = target: Vitamin D3 receptor (Homo sapiens) (UniProt P11473); assay: qHTS assay for small molecule antagonists of vitamin D receptor signaling (AID 588541; calls by dose curve;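 also: receptor activated by calcitriol during compound treatment; series mostly up to about 77 µM; % is scaled to controls: 0 for no effect and ±100 for the full control effect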)
# Chain of Vitamin D3 receptor (Homo sapiens) (P11473 whole entry, looked up): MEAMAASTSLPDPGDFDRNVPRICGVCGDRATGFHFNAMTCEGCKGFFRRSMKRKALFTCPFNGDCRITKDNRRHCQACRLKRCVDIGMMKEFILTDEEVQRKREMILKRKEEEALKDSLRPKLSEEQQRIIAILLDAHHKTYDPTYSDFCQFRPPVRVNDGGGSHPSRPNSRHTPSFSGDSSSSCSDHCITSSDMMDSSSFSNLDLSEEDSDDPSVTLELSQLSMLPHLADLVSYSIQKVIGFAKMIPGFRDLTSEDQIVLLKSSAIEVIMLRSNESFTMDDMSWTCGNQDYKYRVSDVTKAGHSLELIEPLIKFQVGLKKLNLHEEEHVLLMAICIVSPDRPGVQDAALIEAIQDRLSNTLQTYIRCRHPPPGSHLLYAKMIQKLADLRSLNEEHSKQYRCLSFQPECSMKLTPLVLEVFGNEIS
# How it was run: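 Antagonist-mode beta-lactamase reporter assay: HEK293T VDR-UAS-bla cells were exposed to titrated compound alongside 1-alpha,25-dihydroxyvitamin D3 at 3 nM final for 16 h. Values were normalized to the 50 nM agonist control and DMSO basal, with IC50 and efficacy from Hill equation fits.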
# [21] = target: Thyroid hormone receptor beta (Homo sapiens) (UniProt P10828); assay: qHTS assay for small molecule agonists of thyroid hormone receptor beta signaling (AID 588545; calls by dose curve)
# Chain of Thyroid hormone receptor beta (Homo sapiens) (P10828 whole entry, looked up): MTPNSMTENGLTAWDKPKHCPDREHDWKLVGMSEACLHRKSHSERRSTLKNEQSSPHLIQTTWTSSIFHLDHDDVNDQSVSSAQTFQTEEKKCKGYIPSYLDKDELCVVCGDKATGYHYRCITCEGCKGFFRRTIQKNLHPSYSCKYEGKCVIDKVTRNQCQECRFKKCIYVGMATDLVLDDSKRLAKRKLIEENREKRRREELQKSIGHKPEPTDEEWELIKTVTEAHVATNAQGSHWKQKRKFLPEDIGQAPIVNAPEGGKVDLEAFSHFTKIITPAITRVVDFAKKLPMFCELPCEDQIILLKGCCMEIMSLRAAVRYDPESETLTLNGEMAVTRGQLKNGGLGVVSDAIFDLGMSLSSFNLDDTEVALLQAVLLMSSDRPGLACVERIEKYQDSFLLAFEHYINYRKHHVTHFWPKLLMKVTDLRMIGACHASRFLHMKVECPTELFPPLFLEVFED
# How it was run: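 Agonist activity was read as beta-lactamase CCF4 fluorescence (405 ex, 460/530 em), scaled between DMSO (0%) and 10 nM T3 (100%), then Hill-fitted for EC50 and efficacy. HEK 293 TR-UAS-bla cells in 2% charcoal/dextran FBS medium were exposed 18 h at 37 C.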
# [22] = qHTS assay for small molecule agonists of the antioxidant response element (ARE) signaling pathway (AID 651741; active = well fitted activation curve with a large enough effect in the signal ratio; the % refers to the signal ratio; also: potency is read from the fitted curve at half-maximal effect)
# How it was run: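 Agonist activity is measured as ARE-driven beta-lactamase expression in a stable HepG2 reporter line, using 16 h compound treatment at 37 C and a FRET substrate fluorescence readout after 2 h.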
# [23] = qHTS assay for small molecule activators of the nuclear factor-kappa B (NF-kB) signaling pathway (AID 651749; active = well fitted activation curve with a large enough effect in the signal ratio; the % refers to the signal ratio; also: series mostly up to about 77 µM; % of control where 0% means no effect); settings: NF-kB-bla ME-180 cells, beta-lactamase FRET ratio, 16 h; hits give high values
# How it was run: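 FRET-based beta-lactamase detection in ME-180 cells reports NF-kB response-element-driven transcription following overnight (16 hr) compound treatment.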
# [24] = qHTS assay for small molecule disruptors of the mitochondrial membrane potential - 1 hr assay (AID 651754; calls by dose curve; also: % is scaled to controls: 0 for no effect and ±100 for the full control effect; nearly all actives have a fitted effect of over 35% in size)
# How it was run: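 In this qHTS format, a 1 hr compound treatment of HepG2 cells precedes Mito-MPS staining, and membrane potential is judged from aggregate (red) against monomer (green) fluorescence intensity.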
# [25] = qHTS assay for small molecule disruptors of the mitochondrial membrane potential - 5 hr assay (AID 651755; calls by dose curve; also: % is scaled to controls: 0 for no effect and ±100 for the full control effect; nearly all actives have a fitted effect of over 40% in size)
# How it was run: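 Membrane-potential dye readout: red aggregate (540 ex/590 em) versus green monomer (490 ex/535 em) fluorescence after 30 min dye loading, following 5 hr compound exposure at 37C of overnight-plated HepG2 cells.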
# [26] = target: Tumor necrosis factor (Homo sapiens) (UniProt P01375); assay: qHTS assay to identify small molecules that stimulate Tumor Necrosis Factor-alpha (TNF-alpha) secretion (AID 651757; active = well fitted curve in the direction sought with a large enough effect in the signal ratio; the % refers to the signal ratio; also: 0% is about no effect)
# Chain of Tumor necrosis factor (Homo sapiens) (P01375 whole entry, looked up): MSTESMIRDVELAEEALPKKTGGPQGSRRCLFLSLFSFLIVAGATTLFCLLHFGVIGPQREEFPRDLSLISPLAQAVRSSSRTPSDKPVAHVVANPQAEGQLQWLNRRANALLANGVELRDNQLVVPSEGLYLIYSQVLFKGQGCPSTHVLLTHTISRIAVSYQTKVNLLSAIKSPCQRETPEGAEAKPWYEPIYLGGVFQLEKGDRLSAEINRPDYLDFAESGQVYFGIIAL
# How it was run: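 Using 3000 THP-1 cells per well, compounds and controls were applied for 17 hrs at 37 C. Detection followed with two labeled anti-TNF-alpha antibodies (cryptate donor, XL665 acceptor) for 3 hr at room temperature, measured by TR-FRET.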
# [27] = qHTS assay for environmental chemicals that activate the Aryl hydrocarbon Receptor (AhR) signaling pathway (AID 651777); settings: 1A2-DRE human hepatoma cells, luciferase, 24 h; activation: hits give high values; also: % of control where 0% means no effect; nearly all actives have a fitted effect of over 15% in size
# How it was run: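 Luminescence read-out: One-Glo added for 30 min at RT after 24 hr compound treatment (37 C, 5% CO2) of human hepatoma cells expressing a DRE/CYP1A2 promoter–luciferase reporter; increased signal indicates AhR activation.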
# [28] = target: Peroxisome proliferator-activated receptor alpha (Homo sapiens) (UniProt Q07869); assay: qHTS assay for small molecule agonists of the peroxisome proliferator-activated receptor alpha (PPARalpha) signaling pathway (AID 651778); settings: PathHunter PPARalpha complementation, chemiluminescence, 6 h; max response: hits give high values; also: % of control where 0% means no effect
# Chain of Peroxisome proliferator-activated receptor alpha (Homo sapiens) (Q07869 whole entry, looked up): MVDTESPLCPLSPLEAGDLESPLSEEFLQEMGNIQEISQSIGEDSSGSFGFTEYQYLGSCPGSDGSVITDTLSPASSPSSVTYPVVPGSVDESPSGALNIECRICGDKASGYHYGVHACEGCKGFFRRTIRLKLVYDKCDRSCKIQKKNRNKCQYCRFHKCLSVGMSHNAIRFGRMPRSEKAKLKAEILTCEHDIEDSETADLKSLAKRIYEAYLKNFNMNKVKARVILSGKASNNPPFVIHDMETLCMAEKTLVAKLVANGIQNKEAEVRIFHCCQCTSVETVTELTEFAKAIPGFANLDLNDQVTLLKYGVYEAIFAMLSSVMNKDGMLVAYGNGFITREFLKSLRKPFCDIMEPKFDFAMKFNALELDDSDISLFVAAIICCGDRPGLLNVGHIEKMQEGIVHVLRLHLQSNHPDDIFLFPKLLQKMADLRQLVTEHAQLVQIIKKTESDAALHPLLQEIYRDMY
# How it was run: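 Chemiluminescence from complemented enzyme reported PPARalpha activation in cells after 6 hr of compound treatment at 37 C. The detection reagent was incubated for 60 min at room temperature, and compounds were scored as agonists.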
# [29] = target: Nuclear receptor ROR-gamma (Homo sapiens) (UniProt P51449); assay: qHTS assay for small molecule antagonists of the retinoid-related orphan receptor gamma (ROR-gamma) signaling pathway (AID 651802)
# Chain of Nuclear receptor ROR-gamma (Homo sapiens) (P51449 whole entry, looked up): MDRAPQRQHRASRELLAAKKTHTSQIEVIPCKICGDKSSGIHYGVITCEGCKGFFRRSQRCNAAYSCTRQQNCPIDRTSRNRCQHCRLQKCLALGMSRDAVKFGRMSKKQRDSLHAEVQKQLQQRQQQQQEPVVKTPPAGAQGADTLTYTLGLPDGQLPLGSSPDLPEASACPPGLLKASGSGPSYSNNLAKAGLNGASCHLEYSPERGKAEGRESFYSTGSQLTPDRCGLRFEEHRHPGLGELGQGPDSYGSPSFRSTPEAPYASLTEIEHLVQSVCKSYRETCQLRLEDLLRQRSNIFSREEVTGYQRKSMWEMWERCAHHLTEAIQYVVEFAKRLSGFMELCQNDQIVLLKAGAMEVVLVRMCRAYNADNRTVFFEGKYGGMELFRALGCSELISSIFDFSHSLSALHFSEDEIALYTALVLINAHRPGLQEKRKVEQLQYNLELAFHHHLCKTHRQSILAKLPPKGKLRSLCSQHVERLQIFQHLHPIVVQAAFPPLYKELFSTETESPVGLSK
# How it was run: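 Doxycycline-induced reporter activity in engineered CHO cells (TET-inducible ROR, RORE-LUC) was measured by luminescence after 16hr compound exposure at 37C.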
# [30] = qHTS assay for small molecule agonists of the antioxidant response element (ARE) signaling pathway measured by Nrf2-dependant transcriptional activity (AID 720636; active = well fitted curve in the direction sought with a large enough effect in the repeat runs; an effect the other way counts as inactive or inconclusive; also: potency is read from the fitted curve at half-maximal effect)
# How it was run: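 HepG2 ARE-luc reporter line, 1% dialyzed FBS; 6 hr attachment at 37 C, compound pinned in, 16 hr at 37 C/5% CO2; ONE-Glo, 30 min RT, luminescence read.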
# [31] = qHTS assay for small molecule agonists of the antioxidant response element (ARE) signaling pathway measured by Nrf2-dependant transcriptional activity - cell viability counter screen (AID 720653; active = well fitted curve in the direction sought with a large enough effect in the repeat runs; an effect the other way counts as inactive or inconclusive; also: % is scaled to controls: 0 for no effect and ±100 for the full control effect); settings: ARE-bla HepG2 viability, CellTiter-Glo ATP luminescence, 16 h; max response: hits give low values
# How it was run: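 Cytotoxicity counter screen: intracellular ATP quantified by CellTiter-Glo luminescence in the same ARE-bla HepG2 plates, after 16 h compound exposure and a 2 h beta-lactamase substrate step.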
# [32] = qHTS assay for cell viability of the p53RE-bla HCT-116 cell line (AID 743292)
# How it was run: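 Luminescent ATP quantitation (CellTiter-Glo) served as the viability read-out; reagent was added after 16 h compound exposure at 37 C and read after 30 min at room temperature. Cells: p53RE-bla HCT-116, 4,000 per well.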
# [33] = target: Nuclear receptor subfamily 1 group I member 2 (Rattus norvegicus) (UniProt Q9R1A7); assay: qHTS assay for small molecule activators of the rat pregnane X receptor (rPXR) signaling pathway (AID 651751; call rule not given here; also: 0% is about no effect); settings: rPXR reporter cells, luciferase (One-Glo), 24 h
# Chain of Nuclear receptor subfamily 1 group I member 2 (Rattus norvegicus) (Q9R1A7 whole entry, looked up): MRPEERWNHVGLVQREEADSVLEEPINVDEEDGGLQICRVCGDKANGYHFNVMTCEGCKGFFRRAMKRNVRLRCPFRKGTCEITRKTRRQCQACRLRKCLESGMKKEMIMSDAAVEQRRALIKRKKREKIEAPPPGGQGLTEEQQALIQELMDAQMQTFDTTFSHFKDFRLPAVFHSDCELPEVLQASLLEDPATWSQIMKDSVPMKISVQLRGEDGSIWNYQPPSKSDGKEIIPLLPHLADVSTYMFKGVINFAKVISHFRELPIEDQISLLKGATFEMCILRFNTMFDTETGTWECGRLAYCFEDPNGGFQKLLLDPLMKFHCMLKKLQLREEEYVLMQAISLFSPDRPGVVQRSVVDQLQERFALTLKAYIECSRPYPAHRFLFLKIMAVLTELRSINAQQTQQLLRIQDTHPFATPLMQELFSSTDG
smiles,measurement,setting,value
CC/C=C/C/C=C/C/C=C/CCCCCCCC(=O)OCC,Potency,[1],39.8 µM (active)
same,Potency,[2],31.6 µM (active)
same,Potency,[3],39.8 µM (active)
same,Potency,[4],50.1 µM (active)
same,Potency,[5],39.8 µM (active)
same,Potency,[6],50.1 µM (active)
same,Potency,[7],31.6 µM (active)
same,Potency,[8],50.1 µM (active)
same,Potency,[9],25.1 µM (active)
same,Potency,[10],39.8 µM (active)
same,Potency,[11],50.1 µM (active)
same,Potency,[12],39.8 µM (active)
same,Potency,[13],39.8 µM (active)
same,Potency,[14],25.1 µM (active)
same,Potency,[15],25.1 µM (active)
same,Potency,[16],50.1 µM (active)
same,activation,[17],-2.85%
same,Potency,[18],inactive
same,outcome,[19],inactive
same,Potency,[20],inactive
same,Potency,[21],inactive
same,Potency,[22],59.6 µM (active)
same,activation,[23],-1.38%
same,Potency,[24],inactive
same,Potency,[25],inactive
same,Potency,[26],inactive
same,activation,[27],0.56%
same,max response,[28],19.5%
same,Potency,[29],inactive
same,Potency,[30],66.8 µM (active)
same,max response,[31],-18.4%
same,Potency,[32],inactive
same,max response,[33],2.44%

# Reference: PubChem BioAssay (NCATS)
